# PubChem BioAssay (EPA / NIEHS)
# Records with an inconclusive call do not appear. More than one record can exist for a structure, and the calls need not agree. The source made the active and inactive calls. Rule for the calls, unless noted: active = hit-call score of the fitted dose curve at least 0.9, where 1 is the maximum; inconclusive = response in the unintended direction; inactive = score below 0.9.
# Assays:
# [1] = target: human Peripheral-type Benzodiazepine Receptor (PBR), TSPO (gene 706) (UniProt P30536); test: NVS_MP_hPBR: NovaScreen (NVS) Membrane Protein Assay for human Peripheral-type Benzodiazepine Receptor (PBR) (AID 2283331);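 note: hits reduce radioligand binding relative to DMSO baseline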
# Outline: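 Human colonic cell membranes were incubated with test chemical for 1 hour; radioligand binding was measured by filter-based scintillation counting. Primary screen ran in duplicate at 25 uM, with actives followed in concentration series; loss of signal versus DMSO baseline.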
# [2] = target: rat Peripheral-type Benzodiazepine Receptor (PBR), Tspo (gene 24230) (UniProt P16257); test: NVS_MP_rPBR: NovaScreen (NVS) Membrane Protein Assay for rat Peripheral-type Benzodiazepine Receptor (PBR) (AID 2283335)
# Outline: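 Rat kidney membranes; radioligand binding with displacement, filter-based scintillation counting, 1 h incubation. Primary screen in duplicate at 25 uM, actives followed in concentration series; loss of binding vs DMSO.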
# [3] = target: rat Thyrotropin Releasing Hormone Receptor (TRH), Trhr (gene 25570) (UniProt Q01717); test: NVS_GPCR_rTRH: NovaScreen (NVS) G Protein-Coupled Receptor Assay for rat Thyrotropin Releasing Hormone Receptor (TRH) (AID 2283329);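 note: hit means lower bound tracer signal versus DMSO baseline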
# Outline: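 Rat forebrain membrane prep, radioligand displacement, filter scintillation readout at 4 h. Single conc 25 uM, duplicate; actives retested as concentration series. DMSO = negative control/baseline.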
# [4] = target: Glutamate receptor ionotropic, kainate 1 (Rattus norvegicus) (UniProt P22756); test: NVS_IC_rKAR: NovaScreen (NVS) Ion Channel Assay for rat Kainic Acid Receptors (KAR) (AID 2283334; active = hit-call score of the fitted dose curve at least 0.9, where 1 is the maximum; inactive = score below 0.9)
# Outline: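 Radioligand displacement binding using rat forebrain membranes, 1 h incubation, filter-based scintillation counting. Screened in duplicate at 25 uM, with actives retested in concentration-response up to 50 uM; fitted against DMSO.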
# [5] = target: Small conductance calcium-activated potassium channel protein 1 (Rattus norvegicus) (UniProt P70606); test: NVS_IC_rKCaCh: NovaScreen (NVS) Ion Channel Assay for rat Potassium Channel, Ca2+ Act., VI (KCaCh) (AID 2283336)
# Procedure: NVS_IC_rKCaCh is a biochemical, single-readout assay that uses extracted gene-proteins from Rat forebrain membranes in a tissue-based cell-free assay. Measurements were taken 1 hour after chemical dosing in a 96-well plate.NVS_IC_rKCaCh is one of one assay component(s) measured or calculated from the NVS_IC_rKCaCh assay. It is designed to make measurements of radioligand binding, a form of binding reporter, as detected with scintillation counting signals by Filter-based radiodetection technology.Data from the assay component NVS_IC_rKCaCh was analyzed into 1 assay endpoint. This assay endpoint, NVS_IC_rKCaCh, was analyzed in the positive analysis fitting direction relative to DMSO as the negative control and baseline of activity. […] Furthermore, this assay endpoint can be referred to as a primary readout, because the performed assay has only produced 1 assay endpoint. […]
# Binding assays used specific radioligands (tritiated, iodinated) with non-radioactive competitive displacement ligands in agonist or antagonist protocols (as indicated) and various reference compounds and inhibitors to titrate specific binding to receptors and transporters. Most enzyme assays (CYPs, kinases, phosphatases, proteases, HDACs) used recombinant protein and specific substrates (fluorescence mostly, some colorimetric and radioactive) and inhibitors, followed by a biochemical separation of substrate and product. […]
# Chain of human Peripheral-type Benzodiazepine Receptor (PBR), TSPO (gene 706) (P30536 whole entry, looked up): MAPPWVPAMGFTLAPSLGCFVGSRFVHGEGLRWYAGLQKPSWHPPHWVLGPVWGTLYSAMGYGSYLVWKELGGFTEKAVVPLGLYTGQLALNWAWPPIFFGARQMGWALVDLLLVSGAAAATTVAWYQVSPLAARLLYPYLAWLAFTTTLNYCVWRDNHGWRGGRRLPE
# Chain of rat Peripheral-type Benzodiazepine Receptor (PBR), Tspo (gene 24230) (P16257 whole entry, looked up): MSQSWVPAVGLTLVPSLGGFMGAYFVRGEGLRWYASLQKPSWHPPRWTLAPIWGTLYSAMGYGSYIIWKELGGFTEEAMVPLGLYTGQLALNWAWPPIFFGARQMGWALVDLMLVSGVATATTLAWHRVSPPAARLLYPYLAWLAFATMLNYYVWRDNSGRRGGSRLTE
# Chain of Glutamate receptor ionotropic, kainate 1 (Rattus norvegicus) (P22756 whole entry, looked up): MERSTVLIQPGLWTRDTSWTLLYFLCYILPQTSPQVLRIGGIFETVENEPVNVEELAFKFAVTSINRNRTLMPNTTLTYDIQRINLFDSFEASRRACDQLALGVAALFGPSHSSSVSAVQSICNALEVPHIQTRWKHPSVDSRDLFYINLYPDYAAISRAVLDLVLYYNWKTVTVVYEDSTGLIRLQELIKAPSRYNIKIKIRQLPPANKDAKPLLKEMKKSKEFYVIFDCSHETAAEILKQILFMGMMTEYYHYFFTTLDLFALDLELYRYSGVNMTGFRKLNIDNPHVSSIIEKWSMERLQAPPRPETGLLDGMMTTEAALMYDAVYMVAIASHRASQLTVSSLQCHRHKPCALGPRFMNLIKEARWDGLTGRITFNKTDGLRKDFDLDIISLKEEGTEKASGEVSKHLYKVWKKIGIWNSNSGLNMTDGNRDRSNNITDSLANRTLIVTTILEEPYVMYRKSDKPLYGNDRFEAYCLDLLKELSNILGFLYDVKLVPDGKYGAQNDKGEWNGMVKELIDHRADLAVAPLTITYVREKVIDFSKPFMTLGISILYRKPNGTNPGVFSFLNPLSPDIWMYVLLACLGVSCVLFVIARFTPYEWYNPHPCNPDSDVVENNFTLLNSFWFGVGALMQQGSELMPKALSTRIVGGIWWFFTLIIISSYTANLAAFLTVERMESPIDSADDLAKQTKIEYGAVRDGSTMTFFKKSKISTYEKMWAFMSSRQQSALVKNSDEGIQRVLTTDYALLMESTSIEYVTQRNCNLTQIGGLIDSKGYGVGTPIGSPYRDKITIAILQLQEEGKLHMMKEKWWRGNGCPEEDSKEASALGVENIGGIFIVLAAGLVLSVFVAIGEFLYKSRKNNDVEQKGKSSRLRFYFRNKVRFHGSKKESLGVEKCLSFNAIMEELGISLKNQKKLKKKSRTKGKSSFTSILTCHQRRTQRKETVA
# Chain of rat Thyrotropin Releasing Hormone Receptor (TRH), Trhr (gene 25570) (Q01717 whole entry, looked up): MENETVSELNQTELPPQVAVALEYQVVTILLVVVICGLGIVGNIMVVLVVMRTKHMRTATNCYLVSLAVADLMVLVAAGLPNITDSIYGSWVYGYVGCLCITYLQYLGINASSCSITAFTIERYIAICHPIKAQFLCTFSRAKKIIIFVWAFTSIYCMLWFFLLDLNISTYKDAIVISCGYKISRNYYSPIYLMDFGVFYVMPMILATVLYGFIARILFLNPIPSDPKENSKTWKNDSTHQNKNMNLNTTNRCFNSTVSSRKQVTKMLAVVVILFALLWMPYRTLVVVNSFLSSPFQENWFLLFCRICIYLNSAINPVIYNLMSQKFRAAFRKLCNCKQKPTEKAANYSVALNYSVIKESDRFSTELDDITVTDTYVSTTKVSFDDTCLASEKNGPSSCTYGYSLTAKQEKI
# Chain of Small conductance calcium-activated potassium channel protein 1 (Rattus norvegicus) (P70606 whole entry, looked up): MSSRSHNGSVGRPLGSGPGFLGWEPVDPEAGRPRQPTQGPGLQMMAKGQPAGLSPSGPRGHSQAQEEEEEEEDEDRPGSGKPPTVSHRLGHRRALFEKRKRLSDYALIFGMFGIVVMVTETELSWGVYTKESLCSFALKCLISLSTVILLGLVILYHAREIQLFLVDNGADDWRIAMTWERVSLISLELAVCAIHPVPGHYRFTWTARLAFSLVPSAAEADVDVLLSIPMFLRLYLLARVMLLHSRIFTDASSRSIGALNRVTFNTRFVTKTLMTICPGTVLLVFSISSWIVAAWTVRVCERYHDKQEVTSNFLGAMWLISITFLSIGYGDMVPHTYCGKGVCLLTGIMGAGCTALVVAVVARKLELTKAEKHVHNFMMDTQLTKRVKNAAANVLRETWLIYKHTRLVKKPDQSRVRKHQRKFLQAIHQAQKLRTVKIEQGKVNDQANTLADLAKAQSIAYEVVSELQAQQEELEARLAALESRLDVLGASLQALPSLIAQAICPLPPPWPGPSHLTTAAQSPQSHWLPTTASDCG
compound,measurement,setting,value
CNC(=O)CSP(=S)(OC)OC,outcome,[1],inactive
same,outcome,[2],inactive
ClC1C(Cl)C(Cl)C(Cl)C(Cl)C1Cl (stereo not given),outcome,[3],inactive
same,outcome,[1],inactive
same,outcome,[4],inactive
same,AC50,[2],14.1 µM (active)
same,outcome,[2],inactive
N#CN,outcome,[5],inactive
O=C(O)CCCOc1ccc(Cl)cc1Cl,outcome,[1],inactive
same,outcome,[2],inactive
COc1nn(CSP(=S)(OC)OC)c(=O)s1,outcome,[1],inactive
same,AC50,[2],13.1 µM (active)
O=C1c2ccccc2C(=O)N1SC(Cl)(Cl)Cl,outcome,[2],inactive
COC(=O)c1ccccc1S(=O)(=O)NC(=O)Nc1nc(C)nc(OC)n1,outcome,[1],inactive
CCC(C)(NC(=O)c1cc(Cl)c(C)c(Cl)c1)C(=O)CCl (stereo not given),AC50,[1],25 µM (active)
same,AC50,[2],0.0105 µM (active)
O=S1OCC2C(CO1)C1(Cl)C(Cl)=C(Cl)C2(Cl)C1(Cl)Cl (stereo not given),outcome,[1],inactive
same,outcome,[2],inactive
O=C(O)COc1ccc(Cl)cc1Cl,outcome,[1],inactive
same,outcome,[4],inactive
